Compound: Nc1ncnc2c1ncn2[C@@H]1O[C@H](COP(=O)(O)OP(=O)(O)OP(=O)(O)O)[C@@H](O)[C@H]1O [adenosine 5'-triphosphate]
Assay: log2 fold change of tryptic peptide abundance, ligand vs vehicle (limited proteolysis) (log2 ratio); higher = more trypsin-susceptible (destabilized)
Conditions: ligand concentration: 5 mM; sample: E. coli desalted lysate; replicate design: treated before aliquoting
Protocol: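 HT-PELSA: desalted E. coli K-12 BW25113 lysate (with 12 mM MgCl2) incubated with 5 mM ATP (pH 7) or water for 30 min at 25 C, then a 4 min trypsin pulse at 22 C. Peptides were quantified by DIA-MS (4 replicates). Value is the peptide log2 fold change (treated/control); negative = stabilized. Scale: negative = ligand-stabilized region.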
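Also: lysate desalted by size exclusion to strip endogenous ATP, peptide intensities built from DIA-NN precursor signals, and peptides missing any value discarded before comparison.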

| Target | log2 fold change |
| --- | --- |
| UniProt P31808 (peptide sequence: TGMTFDAQPGR, peptide start residue: 236) | -0.533 |
| UniProt P77783 (peptide sequence: MNHPDRLK, peptide start residue: 109) | -0.483 |
| UniProt P37197 (peptide sequence: GDENALTAQQK, peptide start residue: 330) | -0.521 |
| UniProt P15043 (peptide sequence: FGKPFMALIR, peptide start residue: 591) | 0.672 |
| UniProt P39342 (peptide sequence: MGPVTEDER, peptide start residue: 387) | -1.06 |
| UniProt P75829 (peptide sequence: EIAEIASK, peptide start residue: 298) | -0.281 |
| UniProt P37349 (peptide sequence: LIAKGPEAEEALIAFR, peptide start residue: 217) | 0.492 |
| UniProt P0ADM4 (peptide sequence: EGTYPGTR, peptide start residue: 32) | -0.36 |
| UniProt P37617 (peptide sequence: DEQAAEEPQASR, peptide start residue: 113) | 2.93 |
| UniProt P00452 (peptide sequence: FYDAVSTFK, peptide start residue: 196) | -3.51 |
| UniProt P31680 (peptide sequence: LMSEHHPDKLVAK, peptide start residue: 228) | -0.381 |
| UniProt P77374 (peptide sequence: INHPDRLNYPMKR, peptide start residue: 106) | -0.781 |
| UniProt P37744 (peptide sequence: KGFIDVEQVRK, peptide start residue: 261) | -0.836 |
| UniProt P24193 (peptide sequence: AVVTSMAETAR, peptide start residue: 111) | -1.88 |
| UniProt P69789 (peptide sequence: LYSKAEYK, peptide start residue: 48) | -1.96 |
| UniProt P33650 (peptide sequence: AYAGEASQHLDAALAR, peptide start residue: 217) | 0.832 |
| UniProt Q47147 (peptide sequence: QANRGEVALENTHPFTR, peptide start residue: 80) | 0.755 |
| UniProt P27300 (peptide sequence: SVDAVIVNGGVPR, peptide start residue: 190) | -2.1 |
| UniProt P37745 (peptide sequence: WVGVLLSADNK, peptide start residue: 98) | -0.542 |
| UniProt P25536 (peptide sequence: IVTGIEEQR, peptide start residue: 27) | -1.03 |

| Target | log2 fold change |
| --- | --- |
| UniProt P76177 (peptide sequence: KRIVQSPDVIPADSEAGR, peptide start residue: 179) | 2.16 |
| UniProt P03817 (peptide sequence: FGAIGIGSR, peptide start residue: 85) | 0.339 |
| UniProt P77552 (peptide sequence: AENTVVTGAGWLK, peptide start residue: 41) | 0.332 |
| UniProt P76097 (peptide sequence: FGEIEQR, peptide start residue: 288) | 0.885 |
| UniProt P32144 (peptide sequence: NILLVADHTK, peptide start residue: 206) | -0.398 |
| UniProt P75745 (peptide sequence: QLLWGNR, peptide start residue: 167) | -0.312 |
| UniProt P22255 (peptide sequence: ESFLNPGFR, peptide start residue: 234) | 0.721 |
| UniProt P39399 (peptide sequence: AAGVSPVVVR, peptide start residue: 118) | 0.3 |
| UniProt P55734 (peptide sequence: LRHEQIIFHCQAGKR, peptide start residue: 55) | 0.948 |
| UniProt P45522 (peptide sequence: TLVTLGMHPHQAQR, peptide start residue: 530) | 0.604 |
| UniProt Q47146 (peptide sequence: GITLPSNSTGGVK, peptide start residue: 375) | -0.706 |
| UniProt P39829 (peptide sequence: SANPSPGNKK, peptide start residue: 364) | -0.412 |
| UniProt P0A9L8 (peptide sequence: FAAQAVMGSAK, peptide start residue: 203) | -0.702 |
| UniProt P37051 (peptide sequence: TICPDQK, peptide start residue: 11) | -0.377 |
| UniProt P76558 (peptide sequence: TNLFMKPIFSQAR, peptide start residue: 427) | 0.538 |
| UniProt P77737 (peptide sequence: TRCPIAGPECAK, peptide start residue: 302) | 2.24 |
| UniProt P52598 (peptide sequence: SCVGEAAATMLR, peptide start residue: 151) | -0.421 |
| UniProt P37766 (peptide sequence: AIAPDIAFIR, peptide start residue: 178) | -0.633 |
| UniProt P0A698 (peptide sequence: SSLAFDTLYAEGQRR, peptide start residue: 38) | 2.9 |

Source: the supplement of paper PMC12819154, “High-throughput peptide-centric local stability assay extends protein–ligand identification to membrane proteins, tissues and bacteria” (Nature Structural & Molecular Biology, 2025)
